Measurements from PubChem BioAssay (NCI).
Compounds without any hit were thinned out: in the full panel of roughly 79,000, 15% have a hit. Calls of active or inactive are those of the source. Rule as the data show it: active = growth inhibition above about 70%; inactive = the rest.

How the values were obtained:
[1] = NCI Yeast Anticancer Drug Screen. Data for the rad52 strain (AID 147);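 also: 0% = growth of vehicle-treated control cultures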; conditions: S. cerevisiae rad52 mutant growth inhibition, active compounds read high
In short: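 Inhibition of yeast growth, referenced to vehicle controls, was the measured output for a strain with defective DNA damage repair.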

[2] = NCI Yeast Anticancer Drug Screen. Data for the wt1 strain (AID 149);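 also: 0% = growth of vehicle-treated wt1 cultures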; conditions: S. cerevisiae wt1 strain (SPY 50644) growth inhibition, active compounds read high
In short: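 The wt1 strain was treated with compounds, and growth was compared with vehicle-treated cultures to give inhibition.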

[3] = NCI Yeast Anticancer Drug Screen. Data for the rad50EPP+ strain (AID 151);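 also: 0% = growth of vehicle-treated control cultures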; conditions: S. cerevisiae rad50 mutant strain, active compounds read high
In short: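 Genetically defined yeast (rad50EPP+, DNA damage repair alteration) is grown with compound, and inhibition of growth is expressed relative to vehicle-treated controls.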

[4] = NCI Yeast Anticancer Drug Screen. Data for the rad50 strain (AID 155);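 also: 0% = growth of vehicle-only cultures of the same strain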; conditions: S. cerevisiae rad50 strain growth inhibition, active compounds read high
In short: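 Cells are treated with compound, grown, and their growth is then scored against vehicle-only cultures of the same repair-deficient yeast strain.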

[5] = NCI Yeast Anticancer Drug Screen. Data for the mec2-1 strain (AID 157); conditions: S. cerevisiae mec2-1 strain, active compounds read high
In short: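 Each compound was tested on mec2-1 yeast, a strain altered in DNA damage repair or cell cycle control. Growth inhibition is reported relative to vehicle.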

[6] = NCI Yeast Anticancer Drug Screen. Data for the rad14 strain (AID 159);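 also: 0% = growth of vehicle-treated control cultures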; conditions: S. cerevisiae rad14 strain growth inhibition, active compounds read high
In short: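 Readout: yeast growth inhibition, referenced to vehicle-only cultures. Strain bears a defined alteration in DNA damage repair.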

[7] = NCI Yeast Anticancer Drug Screen. Data for the sgs1 mgt1 strain (AID 161);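 also: 0% = growth of cultures given vehicle only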; conditions: S. cerevisiae sgs1 mgt1 strain, active compounds read high
In short: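 Test agents were incubated with a DNA-repair-mutant yeast strain. Growth was then read and compared against vehicle-treated controls.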

[8] = NCI Yeast Anticancer Drug Screen. Data for the CLN2oe strain (AID 163);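 also: 0% = growth of vehicle-only control cultures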; conditions: S. cerevisiae CLN2oe strain, active compounds read high
In short: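 First, the altered yeast strain was treated with each compound; second, its growth was measured; finally, inhibition was derived by comparison with vehicle controls.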

[9] = NCI Yeast Anticancer Drug Screen. Data for the cln2 rad14 strain (AID 165);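 also: 0% = growth equal to vehicle treated cultures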; conditions: S. cerevisiae cln2 rad14 strain, active compounds read high
In short: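 Test compounds were added to cln2 rad14 yeast cultures; inhibition of growth was then determined by comparison with vehicle treatment.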

[10] = NCI Yeast Anticancer Drug Screen. Data for the bub3 strain (AID 167); conditions: S. cerevisiae bub3 mutant strain, active compounds read high
In short: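 Part of a panel of yeast mutants defective in DNA damage repair or cell cycle regulation. Each strain is grown with compound, and inhibition is calculated relative to solvent-treated cultures.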

[11] = NCI Yeast Anticancer Drug Screen. Data for the wt2 strain (AID 169);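 also: 0% = growth of vehicle-treated yeast cultures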; conditions: S. cerevisiae wt2 strain growth inhibition, active compounds read high
In short: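 The panel's yeast strains carry defined changes in DNA repair or cell cycle genes. Each strain is grown with compound, and growth loss is scored relative to vehicle.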

[12] = NCI Yeast Anticancer Drug Screen. Data for the mlh1 strain (AID 171);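 also: 0% = growth of vehicle-treated control cultures of the same strain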; conditions: S. cerevisiae mlh1 strain growth inhibition, active compounds read high
In short: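 Inhibition values reflect reduced yeast growth in the presence of compound, referenced to vehicle controls, using a strain chosen for its alteration in DNA repair or cell cycle control.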

[13] = NCI Yeast Anticancer Drug Screen. Data for the sgs1 strain (AID 173);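 also: 0% = growth of vehicle-only control cultures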; conditions: S. cerevisiae sgs1 mutant, active compounds read high
In short: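 Vehicle-treated cultures served as reference for growth inhibition of a yeast strain altered in DNA damage repair or cell cycle control after compound exposure.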

[14] = NCI Yeast Anticancer Drug Screen. Data for the mlh1 rad18 strain (AID 175); conditions: S. cerevisiae mlh1 rad18 strain growth inhibition, active compounds read high
In short: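 Inhibition values reflect reduced growth of mutant yeast versus vehicle-treated controls following compound exposure; the mutations affect DNA damage repair.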

[15] = NCI Yeast Anticancer Drug Screen. Data for the rad18 strain (AID 177); conditions: S. cerevisiae rad18 mutant growth inhibition, active compounds read high
In short: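 Steps: expose repair-mutant yeast to compound; measure growth; express as inhibition relative to vehicle control.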

[16] = at 5.0 µM (retest, dose inferred, filed as 0.5)
[17] = at 50.0 µM (retest, dose inferred, filed as 5.0)

Measured: growth inhibition

C/C(=N\NC(=S)NNC(=S)N(C)c1ccccc1)c1ccccn1
inactive: [1]; at 1.2 µM 9% | [1]; at 3.7 µM 40% | [2]; at 1.2 µM -4% | [2]; at 3.7 µM 46% | [3]; at 1.2 µM 11% | [3]; at 3.7 µM 5% | [4]; at 1.2 µM -9% | [4]; at 3.7 µM 37% | [4]; [16] -19% | [5]; at 1.2 µM 18% | [5]; at 3.7 µM 25% | [5]; [16] 10% | [6]; at 1.2 µM -6% | [7]; [16] 0% | [8]; at 1.2 µM 17% | [8]; at 3.7 µM 13% | [9]; [16] 29% | [10]; at 1.2 µM -17% | [10]; at 3.7 µM 21% | [11]; at 1.2 µM 9% | [11]; at 3.7 µM 22% | [12]; at 1.2 µM 21% | [12]; at 3.7 µM 41% | [13]; at 1.2 µM 13% | [13]; at 3.7 µM 64% | [14]; [16] 27% | [15]; at 1.2 µM 16% | [15]; at 3.7 µM 31%
active: [1]; at 11.0 µM 97% | [1]; at 33.0 µM 98% | [1]; at 100.0 µM 83% | [2]; at 11.0 µM 97% | [2]; at 33.0 µM 98% | [2]; at 100.0 µM 86% | [3]; at 11.0 µM 92% | [3]; at 33.0 µM 98% | [3]; at 100.0 µM 81% | [4]; at 11.0 µM 97% | [4]; at 33.0 µM 97% | [4]; [17] 98% | [4]; at 50.0 µM 87% | [4]; at 100.0 µM 83% | [5]; at 11.0 µM 98% | [5]; at 33.0 µM 99% | [5]; [17] 99% | [5]; at 50.0 µM 90.5% | [5]; at 100.0 µM 82% | [6]; at 3.7 µM 71% | [6]; at 11.0 µM 97% | [6]; at 33.0 µM 98% | [6]; at 100.0 µM 79% | [7]; [17] 98% | [7]; at 50.0 µM 88.5% | [8]; at 11.0 µM 97% | [8]; at 33.0 µM 98% | [8]; at 100.0 µM 79% | [9]; [17] 99% | [9]; at 50.0 µM 86.3% | [10]; [16] 82% | [10]; at 11.0 µM 97% | [10]; at 33.0 µM 97% | [10]; [17] 98% | [10]; at 50.0 µM 87.2% | [10]; at 100.0 µM 83% | [11]; at 11.0 µM 97% | [11]; at 33.0 µM 99% | [11]; at 100.0 µM 90% | [12]; at 11.0 µM 97% | [12]; at 33.0 µM 98% | [12]; at 100.0 µM 83% | [13]; at 11.0 µM 98% | [13]; at 33.0 µM 98% | [13]; at 100.0 µM 88% | [14]; [17] 99% | [14]; at 50.0 µM 84.5% | [15]; at 11.0 µM 98% | [15]; at 33.0 µM 98% | [15]; at 100.0 µM 83%

N#CC(=S)Nc1cccc(Cl)c1
active: [4]; [17] 82% | [5]; at 100.0 µM 80% | [6]; at 100.0 µM 79% | [11]; at 100.0 µM 94% | [12]; at 100.0 µM 78% | [13]; at 100.0 µM 70% | [14]; [17] 86% | [14]; at 50.0 µM 88.4%
inactive: [1]; at 1.2 µM 3% | [1]; at 3.7 µM 1% | [1]; at 11.0 µM 10% | [1]; at 33.0 µM 26% | [1]; at 100.0 µM 50% | [2]; at 1.2 µM 7% | [2]; at 3.7 µM 10% | [2]; at 11.0 µM 23% | [2]; at 33.0 µM 31% | [2]; at 100.0 µM 41% | [3]; at 1.2 µM -12% | [3]; at 3.7 µM 2% | [3]; at 11.0 µM 10% | [3]; at 33.0 µM 25% | [3]; at 100.0 µM 46% | [4]; at 1.2 µM 5% | [4]; at 3.7 µM 8% | [4]; [16] 39% | [4]; at 11.0 µM 3% | [4]; at 33.0 µM 18% | [4]; at 50.0 µM 46.9% | [4]; at 100.0 µM 51% | [5]; at 1.2 µM 28% | [5]; at 3.7 µM 19% | [5]; [16] 19% | [5]; at 11.0 µM 33% | [5]; at 33.0 µM 28% | [5]; [17] 64% | [5]; at 50.0 µM 57% | [6]; at 1.2 µM 2% | [6]; at 3.7 µM -6% | [6]; at 11.0 µM 9% | [6]; at 33.0 µM 35% | [7]; [16] 28% | [7]; [17] 68% | [7]; at 50.0 µM 66.7% | [8]; at 1.2 µM 8% | [8]; at 3.7 µM 28% | [8]; at 11.0 µM 17% | [8]; at 33.0 µM 43% | [8]; at 100.0 µM 54% | [9]; [16] 8% | [9]; [17] 27% | [9]; at 50.0 µM 17.6% | [10]; at 1.2 µM 12% | [10]; at 3.7 µM 7% | [10]; [16] 26% | [10]; at 11.0 µM 2% | [10]; at 33.0 µM 41% | [10]; [17] 63% | [10]; at 50.0 µM 51.3% | [10]; at 100.0 µM 67% | [11]; at 1.2 µM 2% | [11]; at 3.7 µM 5% | [11]; at 11.0 µM -22% | [11]; at 33.0 µM 31% | [12]; at 1.2 µM 2% | [12]; at 3.7 µM 7% | [12]; at 11.0 µM 26% | [12]; at 33.0 µM 43% | [13]; at 1.2 µM 2% | [13]; at 3.7 µM 7% | [13]; at 11.0 µM 24% | [13]; at 33.0 µM 43% | [14]; [16] 64% | [15]; at 1.2 µM 1% | [15]; at 3.7 µM 12% | [15]; at 11.0 µM 23% | [15]; at 33.0 µM 37% | [15]; at 100.0 µM 58%

CCCCC1=NNC(=O)C1
inactive: [1]; at 1.2 µM 2% | [1]; at 3.7 µM 4% | [1]; at 11.0 µM 0% | [1]; at 33.0 µM 7% | [1]; at 100.0 µM 15% | [2]; at 1.2 µM 1% | [2]; at 3.7 µM 2% | [2]; at 11.0 µM 8% | [2]; at 33.0 µM 7% | [2]; at 100.0 µM 5% | [3]; at 1.2 µM -9% | [3]; at 3.7 µM -8% | [3]; at 11.0 µM -16% | [3]; at 33.0 µM -10% | [3]; at 100.0 µM -7% | [4]; at 1.2 µM 3% | [4]; at 3.7 µM -11% | [4]; [16] 45% | [4]; at 11.0 µM -6% | [4]; at 33.0 µM -11% | [4]; at 50.0 µM 3% | [4]; at 100.0 µM 9% | [5]; at 1.2 µM -7% | [5]; at 3.7 µM -5% | [5]; [16] 32% | [5]; at 11.0 µM -8% | [5]; at 33.0 µM -9% | [5]; [17] 57% | [5]; at 50.0 µM -3.3% | [5]; at 100.0 µM 5% | [6]; at 1.2 µM 6% | [6]; at 3.7 µM 11% | [6]; at 11.0 µM 9% | [6]; at 33.0 µM 13% | [6]; at 100.0 µM 18% | [7]; [16] 17% | [7]; [17] -26% | [8]; at 1.2 µM -43% | [8]; at 3.7 µM -48% | [8]; at 11.0 µM -52% | [8]; at 33.0 µM -70% | [8]; at 100.0 µM -28% | [9]; [16] 28% | [9]; [17] -56% | [9]; at 50.0 µM 52% | [10]; at 1.2 µM -4% | [10]; at 3.7 µM 0% | [10]; [16] 22% | [10]; at 11.0 µM -11% | [10]; at 33.0 µM 0% | [10]; [17] -26% | [10]; at 100.0 µM 7% | [11]; at 1.2 µM -40% | [11]; at 3.7 µM -45% | [11]; at 11.0 µM -64% | [11]; at 33.0 µM -52% | [11]; at 100.0 µM -66%
active: [4]; [17] 78% | [7]; at 50.0 µM 90% | [10]; at 50.0 µM 81.7%
